Assay results from PubChem BioAssay AID2783 (National Center for Advancing Translational Sciences (NCATS), 2010).
Inconclusive results are not listed. Calls come from the whole dose curve; as a rule, active = well fitted inhibition curve with a large enough effect in the polarisation, with a control signal flat (not every such curve was filed as active); inconclusive = small, poorly fitted or top-dose-only effect, or effect the other way, or a change in a side signal; inactive = no such curve, though single readings can be large or run the other way; the % refers to the polarisation.

The molecules below were run against Menin (Homo sapiens) (UniProt O00255) (assay: Confirmation of Inhibitors Targeting the Menin-MLL Interaction in MLL Related Leukemias: Competition With Fluorescein Labeled MLL-derived Peptide). Settings: Fluorescence polarization, fluorescein-MLL peptide displacement from menin; series mostly up to 100 µM; activity change, negative = inhibition: at the top concentration.
% is set by controls: 0 for no effect and ±100 for the full control effect.

Chain of Menin (Homo sapiens) (O00255 whole entry, looked up): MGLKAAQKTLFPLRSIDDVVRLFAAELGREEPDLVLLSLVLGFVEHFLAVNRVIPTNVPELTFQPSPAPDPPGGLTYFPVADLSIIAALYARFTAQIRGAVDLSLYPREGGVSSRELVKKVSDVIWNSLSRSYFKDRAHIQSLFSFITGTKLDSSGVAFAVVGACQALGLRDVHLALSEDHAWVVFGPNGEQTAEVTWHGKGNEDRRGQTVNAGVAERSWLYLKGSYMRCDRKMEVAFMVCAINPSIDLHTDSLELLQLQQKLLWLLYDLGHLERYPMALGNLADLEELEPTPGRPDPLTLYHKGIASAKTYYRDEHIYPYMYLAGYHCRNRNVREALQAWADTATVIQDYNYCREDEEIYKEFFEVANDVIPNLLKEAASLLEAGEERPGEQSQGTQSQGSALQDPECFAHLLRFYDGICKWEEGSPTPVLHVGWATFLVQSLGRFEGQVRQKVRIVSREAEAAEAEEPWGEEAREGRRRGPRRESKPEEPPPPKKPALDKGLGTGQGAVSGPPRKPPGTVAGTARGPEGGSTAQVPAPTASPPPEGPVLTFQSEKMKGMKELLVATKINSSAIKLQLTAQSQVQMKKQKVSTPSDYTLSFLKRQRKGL

Activity change, negative = inhibition, inactive:
Cc1ccc(C2=NN(C(=O)c3ccccc3F)C(c3ccccc3F)C2)cc1 (stereo not drawn) 1.79% [at 288 µM], COCCNC(=O)C(OC(=O)c1nsc(Cl)c1Cl)C(C)C (stereo not drawn) -6.55%, O=C(/C=C/c1ccccc1)NC(NC(=S)Nc1cc(Cl)ccc1Cl)C(Cl)(Cl)Cl (stereo not drawn) -1.38% [at 288 µM], CN1[C@H](CC(=O)c2ccccc2)CCC[C@H]1C[C@@H](O)c1ccccc1 -0.812% [at 288 µM], COc1ccccc1N(CC1CO1)S(=O)(=O)c1ccccc1 (stereo not drawn) -17.6%, CN(CCOc1ccc(Cl)cc1)CC(O)c1ccccc1 (stereo not drawn) -7.96% [at 288 µM], COc1ccc(CC(=O)Nc2ccc(-c3nnc(-c4ccccc4)o3)cc2)cc1 0.728%, O=C(c1cc2c(=O)n3ccccc3nc2s1)N1CCOCC1 -2.44% [at 288 µM], CC(C)Cc1cc(C(=O)NCCCN2CCOCC2)no1 -12.7%, COc1ccc(CN2CCN(C(C)C(=O)N(C)Cc3cccc(F)c3)CC2)cc1OC (stereo not drawn) -2.91%, CN(C)/C=C(/C(=O)c1ccc(Cl)cc1)S(=O)(=O)c1ccc(Cl)cc1 2.27% [at 288 µM], O=C(Nc1ccc(F)c(Cl)c1)c1cc(-c2ccco2)on1 3.78%, Cc1ccc(NC(=O)C(OC(=O)c2ccc(C=O)cc2)c2ccccc2)cc1Cl (stereo not drawn) -12.8%, COc1ccc(-c2csc(NC(=O)c3cc(-c4cccs4)nc4ccccc34)n2)c(OC)c1 -10.6%, CC(=O)Nc1ccc(-c2cc(-c3ccc(NC(C)=O)cc3)nc(-c3ccc(NC(C)=O)cc3)n2)cc1 -13.7%, CCc1ccc(NC(=O)CSc2nc(O)cc(=O)n2C2CCCC2)cc1 -11.7%, Cc1cc2c(c(=O)n1Cc1ccccc1)C1O[C@](c3ccsc3)(Cc3cc(C#N)ccc31)O2 -6.23% [at 25 µM], NC(=O)c1ccc(NC(=O)c2cncn2-c2ccccc2)cc1 1.21%, COc1cccc(C(=O)/C=C/Nc2ccc(S(=O)(=O)Nc3ccc(C(C)=O)cc3)cc2)c1 19.2% [at 288 µM], O=C(NC1CCN(c2ncccn2)CC1)c1c(F)cccc1F -2.68% [at 288 µM], CCC(=O)NC(=S)Nc1ccc(NC(=S)NC(=O)c2ccc(C)cc2)cc1 -10.6%, O=C(CCn1nc(-c2ccccc2)ccc1=O)N1CCN(c2ccccn2)CC1 2.46%, N#CC1=C(N)OC2=C(C(=O)CC(c3ccco3)C2)C1c1ccc(OCc2c(F)cccc2Cl)cc1 (stereo not drawn) 35.6% [at 182 µM], CCOc1ccc(C2Nc3ccc4ccccc4c3-c3c2c(=O)oc2ccccc32)cc1 (stereo not drawn) -2.96%, Cc1cc2ncn(-c3ncnc4sc5c(c34)CCC(C)C5)c2cc1C (stereo not drawn) -18.4%, O=C(CCN1CCN(c2ccc([N+](=O)[O-])cc2)CC1)c1ccc(Cl)cc1 -6.26% [at 288 µM], COc1ccc(CN2CCC(Cc3ccccc3)CC2)c(C)c1C -1.64%, NS(=O)(=O)c1ccc(NC(=O)c2ccc(S(=O)(=O)N3CCc4ccccc43)cc2)cc1 43.2% [at 288 µM], CN1CCN(CC(=O)c2ccccc2F)CC1 -0.485%, CCCOc1ccc(C(=O)N2CCN(Cc3ccc4c(c3)OCO4)CC2)cc1 -10.4%, CC(c1ccccc1)c1nnc(NC(=O)Nc2ccccc2F)s1 (stereo not drawn) 0.65% [at 288 µM], O=C(CSc1nc(O)cc(=O)n1-c1ccccc1)c1ccc(Br)cc1 -15.8%, O=C(CSc1ccc(Cl)cc1)Nc1ccc(NC(=O)c2ccco2)cc1 -10.8%
